The structures appear in SMILES notation. About 910 (0.41%) of roughly 220,000 compounds were called active.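 The calls were made as follows: active = primary inhibition above the hit cutoff, then over 50% inhibition at one or more dose response concentrations (cut at about 23% in these data, passing the limit was not always enough); inconclusive = conflicting primary data, or primary hits not chosen for dose response; inactive = low primary inhibition, or under 50% at every dose.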 What follows is part of a selection rich in actives, with near analogues and random picks from the rest. Measured potencies and affinities stand elsewhere.

Chain of Aminopeptidase N (Plasmodium falciparum (isolate 3D7)) (O96935 whole entry, looked up): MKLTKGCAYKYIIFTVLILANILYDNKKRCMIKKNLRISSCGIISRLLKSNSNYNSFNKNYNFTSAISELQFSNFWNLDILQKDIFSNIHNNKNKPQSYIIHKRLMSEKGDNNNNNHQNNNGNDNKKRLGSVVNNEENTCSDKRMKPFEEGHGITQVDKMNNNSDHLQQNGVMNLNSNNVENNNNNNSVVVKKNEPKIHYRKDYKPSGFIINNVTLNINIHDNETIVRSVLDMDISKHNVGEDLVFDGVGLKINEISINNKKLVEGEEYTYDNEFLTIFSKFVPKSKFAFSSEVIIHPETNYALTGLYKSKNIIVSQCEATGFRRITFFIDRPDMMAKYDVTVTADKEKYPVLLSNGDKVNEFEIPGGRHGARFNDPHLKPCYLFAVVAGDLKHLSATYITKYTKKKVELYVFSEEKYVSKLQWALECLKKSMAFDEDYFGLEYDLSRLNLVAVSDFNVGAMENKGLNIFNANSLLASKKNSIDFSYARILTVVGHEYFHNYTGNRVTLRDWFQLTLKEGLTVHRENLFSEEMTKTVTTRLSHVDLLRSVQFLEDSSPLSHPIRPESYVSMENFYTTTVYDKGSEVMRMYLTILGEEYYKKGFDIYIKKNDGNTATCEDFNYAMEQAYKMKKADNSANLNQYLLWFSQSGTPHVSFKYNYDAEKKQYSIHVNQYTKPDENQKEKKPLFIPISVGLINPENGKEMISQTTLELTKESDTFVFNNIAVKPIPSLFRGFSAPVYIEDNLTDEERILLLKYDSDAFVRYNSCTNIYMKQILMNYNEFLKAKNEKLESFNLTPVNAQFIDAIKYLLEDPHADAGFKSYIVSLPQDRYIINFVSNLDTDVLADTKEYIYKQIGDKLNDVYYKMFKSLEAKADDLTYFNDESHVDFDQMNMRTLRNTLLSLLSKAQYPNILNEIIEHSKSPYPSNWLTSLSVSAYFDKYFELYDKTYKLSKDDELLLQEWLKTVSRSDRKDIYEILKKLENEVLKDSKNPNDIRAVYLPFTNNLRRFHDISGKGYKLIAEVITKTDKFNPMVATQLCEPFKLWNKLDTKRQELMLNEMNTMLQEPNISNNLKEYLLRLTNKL

The assay addresses Aminopeptidase N (Plasmodium falciparum (isolate 3D7)) (UniProt O96935). Nature of the assay: malaria alanyl aminopeptidase activity blockers – biochemical, fluorogenic H-Leu-NHMec substrate, 1536-well (AID 1445).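 Also: plate controls were DMSO full reaction for no effect and no enzyme background for full effect.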 As to conditions: recombinant M1AAP, H-Leu-NHMec fluorogenic kinetic assay; at 30 µM, hits give high values unless noted.
Broadly, the inhibition is the drop in the measured response relative to a control, in per cent. For `CN(C)CCCNS(=O)(=O)c1cc(Cl)c(Cl)cc1Cl`, the inhibition is 0.71% (inactive).

Consider `C#CCOC(=O)Nc1ccc(OCC(F)(F)F)nc1`, for which the inhibition is -3.37% (inactive).

Turning to `O=C(O)Cc1cc(C(=O)Nc2ccc(Br)cc2)sc1-c1ccccc1`, the inhibition is 8.41% (inactive).

On to `COc1ccc([N+](=O)[O-])cc1NC(=O)C(C)OC(=O)c1cccnc1` (configuration not stated), for which the inhibition is -3.23% (inactive).

Take `CC(C)[C@H](NC(=O)c1ccc(Cl)c([N+](=O)[O-])c1)C(=O)NCc1ccc(F)cc1`: the inhibition was 3.78% (inactive).

With `Cc1cc(NC(=O)c2ccco2)ncc1NC(=O)Cc1ccccc1`, the inhibition was 0.67% (inactive).

As to `Cc1cc(NC(=O)c2ccccc2)ncc1NC(=O)c1ccco1`, the inhibition was 5.34% (inactive).

Take `Cc1cc(NC(=O)c2ccco2)ncc1NC(=O)CCc1ccccc1`: the inhibition is 29.7% (active).

For the molecule `CC1CCCC(NC(=O)CCn2c(=S)oc3ccccc32)C1C` (configuration not stated), the inhibition was 3.48% (inactive).

As for `Cc1ccc(-n2c(-c3nn(C)c(C)c3Cl)n[nH]c2=S)cc1`, the inhibition was 1.9% (inactive).

Take `CCNC(=O)C1CC(=O)N(Cc2ccc3c(c2)OCO3)C(=Nc2ccc(OCC)cc2)S1` (configuration not stated): the inhibition is -1.35% (inactive).

Consider `CCNC(=O)C1CC(=O)N(Cc2ccc3c(c2)OCO3)C(=Nc2ccc(F)cc2)S1` (configuration not stated), for which the inhibition was 27% (active).

Consider `CNC(=O)C1CC(=O)N(Cc2ccc3c(c2)OCO3)C(=Nc2ccc(F)cc2)S1` (configuration not stated), for which the inhibition was -5.29% (inactive).

On to `COc1ccc(NC(=S)N2CCN(c3ncccn3)CC2)cc1`, for which the inhibition was 4.34% (inactive).

For the molecule `CC1=CC(c2ccccc2)n2nnnc2N1` (configuration not stated), the inhibition was -5.78% (inactive).

With `c1ccc(N2CCN(c3nc4ccccc4n4cnnc34)CC2)cc1`, the inhibition is 14.5% (inactive).

Take `c1cnc(N2CCN(c3nc4ccccc4n4cnnc34)CC2)nc1`: the inhibition is 24.4% (active).

For the molecule `c1ccc2c(c1)nc(N1CCOCC1)c1nncn12`, the inhibition is 4.1% (inactive).

Take `Cc1cc(C)n(Cc2nc3ccccc3n2C)n1`: the inhibition is -3.79% (inactive).

`CC(C)(C)[C@H]1C=C(C(=O)NC2CC2)O[C@@H](OCc2ccc(CO)cc2)C1`: the inhibition is 1.09% (inactive).

Turning to `CCCCCNC(=O)c1ccc2c(=O)n(CC3CCCO3)c(=O)[nH]c2c1` (configuration not stated), the inhibition was 4.6% (inactive).

As to `CC(=O)NNC(=O)c1sc(=S)n(C)c1C`, the inhibition is 0.62% (inactive).

As to `O=C(NCc1ccccc1)c1sc(=S)n2c1[nH]c(=O)c1ccccc12`, the inhibition is 18.5% (inactive).

As for `O=C(NC1CCCCC1)c1sc(=S)n2c1[nH]c(=O)c1ccccc12`, the inhibition was 0.76% (inactive).

For the molecule `NC(=O)c1sc(=S)n2c1[nH]c(=O)c1sccc12`, the inhibition is 17.2% (inactive).

For `O=C(NCC1CCCO1)c1sc(=S)n2c1[nH]c(=O)c1ccc(C(=O)N3CCCCC3)cc12` (configuration not stated), the inhibition is 20.2% (inactive).

In the case of `CCCCCNC(=O)c1ccc2c(=O)n(CC3CCCO3)c(=S)[nH]c2c1` (configuration not stated), the inhibition is 5.58% (inactive).

Turning to `Cc1ccc(CNC(=O)c2ccc3c(=O)[nH]c4c(C(=O)NCC5CCCO5)sc(=S)n4c3c2)cc1` (configuration not stated), the inhibition is 23% (inactive).

`COc1ccc(S(=O)(=O)N2CCC(C(=O)NCc3ccccn3)CC2)cc1OC`: the inhibition is 2.6% (inactive).

With `Cc1cc(Cl)ccc1OCCCC(=O)NN`, the inhibition was 2.87% (inactive).

As to `COc1cccc(-c2nnc(SCC3CNC(=O)O3)n2-c2ccc(Cl)cc2)c1` (configuration not stated), the inhibition is 3.85% (inactive).

Regarding `COc1ccc(C(C(=O)NC2CCCCC2)N(C(=O)c2sc(C)nc2C)c2ccccc2)cc1` (configuration not stated), the inhibition was -2.38% (inactive).

Consider `Cc1cc(Cl)ccc1OCCCC(N)=O`, for which the inhibition is 1.94% (inactive).

On to `O=C(CNC(=S)N(CCCN1CCOCC1)Cc1cccs1)NC1CCCC1`, for which the inhibition was 5.27% (inactive).

For `O=C(CN1CCC(NC(=O)c2ccc(F)cc2)CC1)NCc1ccccc1F`, the inhibition was 31.9% (inactive).

Take `COc1ccccc1-c1c(C)oc2c(CN3CCN(C)CC3)c(O)ccc2c1=O`: the inhibition is 8.67% (inactive).

With `CC(/C=C/c1ccccc1)=N\NC(=O)c1cc(C)nc2ccccc12`, the inhibition is 7.74% (inactive).

As to `CCOC(=O)COc1ccc(/C=C/[N+](=O)[O-])c(OCC(=O)OCC)c1`, the inhibition was 1.07% (inactive).

Consider `CC(C)NC(=O)c1sc2nc3c(c(-c4cccs4)c2c1N)CN(C)CC3`, for which the inhibition is 5.01% (inactive).

For the molecule `CC(C)CN(Cc1c(O)ccc2c3c(c(=O)oc12)CCC3)CC(C)C`, the inhibition was 34.7% (inactive).

Take `COC(=O)[C@@H](NC(=O)NC(C)CCc1ccccc1)C(C)C` (some centres not stated): the inhibition was 23.4% (active).

As for `Cc1cccc(Nc2nc(N)nc(CN3CCN(C)CC3)n2)c1`, the inhibition was 9.59% (inactive).

As for `CCSc1nnc2c(n1)OC1(CCCC1)Nc1ccccc1-2`, the inhibition is 12.5% (inactive).

Take `Cc1nc2sc3c(c2c(=O)o1)CCC3`: the inhibition is 7.65% (inactive).

On to `COc1ccc(C(=O)Nc2nc3nc(-c4ccccc4)cc(=O)n3[nH]2)cc1`, for which the inhibition was 10.9% (inactive).

On to `CCOC(=O)CC1C(=O)NCCN1S(=O)(=O)c1ccc(C)cc1` (configuration not stated), for which the inhibition was -1.42% (inactive).

`c1ccn2c(SCc3ccc4c(c3)OCO4)nnc2c1`: the inhibition was 3.07% (inactive).

As for `Cc1ccc(C)c(NC(=O)c2ccc3c(c2)N(Cc2ccc(F)cc2)C(=O)CS3=O)c1` (configuration not stated), the inhibition was -7.55% (inactive).

Turning to `Cc1ccc(-n2c(SCC(=O)NCC3CCCO3)nc3c(c2=O)SCC3)cc1` (configuration not stated), the inhibition is 4.19% (inactive).

As for `Cc1cc2nc3c(nc2cc1C)C(O)=C3O`, the inhibition is 20.8% (inactive).

For `COc1ccc(-n2c(SCC(=O)Nc3cc(C)on3)nc3c([nH]c4ccccc43)c2=O)cc1`, the inhibition was 0.91% (inactive).

`COc1cc(NC(=S)NC(=O)C(C)C)ccc1NC(=O)c1cc2ccccc2o1`: the inhibition was 10.7% (inactive).

`Cc1onc(-c2ccncc2)c1C(=O)O`: the inhibition was 0.4% (inactive).

On to `COc1cc(C(=S)N2CCCC2)ccc1OS(=O)(=O)c1ccc(NC(C)=O)cc1`, for which the inhibition was -0.31% (inactive).

Take `COc1ccc(OC)c(S(=O)(=O)N2CCC(C(=O)NCc3ccccc3)CC2)c1`: the inhibition was 57.9% (active).

Consider `CCOCCCNCc1cccc(OCc2ccc(F)cc2)c1`, for which the inhibition was -0.98% (inactive).

As to `COCC(=O)NC1CCCCCC1`, the inhibition is 2.18% (inactive).

With `O=C(NCc1ccco1)c1cccc(F)c1`, the inhibition is 4.04% (inactive).

In the case of `Cc1c(O)ccc2c3c(c(=O)oc12)CCCC3`, the inhibition is 20.9% (inactive).

`COc1ccc(C)cc1-n1nnnc1SC/C(O)=C(\C#N)c1nc2ccccc2[nH]1`: the inhibition is -0.98% (inactive).

Take `O=C(Cc1cccs1)NCc1ccccc1`: the inhibition is 3.77% (inactive).

On to `FC(F)(F)c1ccccc1CN1CCN(C2CCCCCC2)CC1`, for which the inhibition was 3.5% (inactive).

The record behind these values is PubChem BioAssay AID1445 (SRMLSC, 2008).
